For 24 compounds, outcome and AC50 results are on record in PubChem BioAssay (EPA / NIEHS).

The target in test [1] is rat Glutamate, AMPA Site (AMPA), Gria1 (gene 50592) (UniProt P19490). The test can be described thus: NVS_LGIC_rAMPA: NovaScreen (NVS) Ligand-Gated Ion Channel Assay for rat Glutamate, AMPA Site (AMPA) (AID 2283324). An outline of the steps:
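Screening at 25 uM in duplicate preceded concentration series reaching 50 uM for qualifying compounds. Radioligand displacement on rat forebrain membranes, 1 h, filter-based scintillation readout; reduced binding relative to DMSO.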

Test [2] has as its target rat Peripheral-type Benzodiazepine Receptor (PBR), Tspo (gene 24230) (UniProt P16257). Description: NVS_MP_rPBR: NovaScreen (NVS) Membrane Protein Assay for rat Peripheral-type Benzodiazepine Receptor (PBR) (AID 2283335). The gist of the method: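 Competitive displacement of specific radioligand from rat kidney membrane PBR, read by filtration and scintillation after 1 h. Compounds first tested at 25 uM in duplicate, then in concentration series; signal loss relative to DMSO.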

Test [3] concerns the target chimpanzee Androgen Receptor (AR), AR (gene 747460) (UniProt O97775). The test can be described thus: NVS_NR_cAR: NovaScreen (NVS) Nuclear Receptor Binding Assay for chimpanzee Androgen Receptor (AR) (AID 2283346). An outline of the steps: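 Cell-free radioligand displacement using receptor protein extracted from Sf9/Sf21 cells; bound radioligand measured by scintillation counting 72 hours after chemical dosing. Loss of signal versus DMSO baseline indicates binding; primary screen single-concentration in duplicate at 25 uM, actives followed in concentration series.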

In test [4] the target is rat Thyrotropin Releasing Hormone Receptor (TRH), Trhr (gene 25570) (UniProt Q01717). Description: NVS_GPCR_rTRH: NovaScreen (NVS) G Protein-Coupled Receptor Assay for rat Thyrotropin Releasing Hormone Receptor (TRH) (AID 2283329).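 Note: hit means lower bound tracer signal versus DMSO baseline.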 The gist of the method:
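Competitive radioligand binding on rat forebrain membrane preparations, with filtration and scintillation readout after 4 h. Primary testing in duplicate at 25 uM; actives confirmed in concentration-response. DMSO defined baseline.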

In the next test the test system is NCBI gene 100848466. Description: NVS_NR_bPR: NovaScreen (NVS) Nuclear Receptor Binding Assay for bovine Progextron Receptor (PR) (AID 2283343).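 For AC50: actives lower bound radioligand signal below DMSO meaning displacement of the label.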 The gist of the method:
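Steps: bovine uterine membranes were dosed with chemical alongside radioligand, incubated 18 hours, then radiodetected by scintillation counting. Initial testing used 25 uM in duplicate; confirmed actives were rerun as concentration series.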

Test [5] deals with human Constitutive Androstane Receptor (CAR), NR1I3 (gene 9970) (UniProt Q14994). Description: NVS_NR_hCAR_Antagonist: NovaScreen (NVS) Nuclear Receptor Binding Assay for human Constitutive Androstane Receptor Antagonism (CAR) (AID 2283344). The gist of the method:
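Single 25 uM duplicate primary screen, with concentration-series follow-up on actives. Cell-free binding format run in antagonist mode, TR-FRET signal taken 1 h post-dose; activity is signal loss relative to DMSO.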

The target in test [6] is bovine Estrogen Receptor (ER), ESR1 (gene 407238) (UniProt P49884). The test can be described thus: NVS_NR_bER: NovaScreen (NVS) Nuclear Receptor Binding Assay for bovine Estrogen Receptor (ER) (AID 2283345).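 Note: actives lower the bound radioligand count which means they displace the ER ligand.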 An outline of the steps: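 Displacement of a radioligand from estrogen receptor in bovine uterine membrane preparations; scintillation signal taken at 18 hours, DMSO as baseline. Single-concentration duplicates (25 uM) preceded concentration-response follow-up of actives.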
Sequence of bovine Estrogen Receptor (ER), ESR1 (gene 407238) (P49884 whole entry, looked up): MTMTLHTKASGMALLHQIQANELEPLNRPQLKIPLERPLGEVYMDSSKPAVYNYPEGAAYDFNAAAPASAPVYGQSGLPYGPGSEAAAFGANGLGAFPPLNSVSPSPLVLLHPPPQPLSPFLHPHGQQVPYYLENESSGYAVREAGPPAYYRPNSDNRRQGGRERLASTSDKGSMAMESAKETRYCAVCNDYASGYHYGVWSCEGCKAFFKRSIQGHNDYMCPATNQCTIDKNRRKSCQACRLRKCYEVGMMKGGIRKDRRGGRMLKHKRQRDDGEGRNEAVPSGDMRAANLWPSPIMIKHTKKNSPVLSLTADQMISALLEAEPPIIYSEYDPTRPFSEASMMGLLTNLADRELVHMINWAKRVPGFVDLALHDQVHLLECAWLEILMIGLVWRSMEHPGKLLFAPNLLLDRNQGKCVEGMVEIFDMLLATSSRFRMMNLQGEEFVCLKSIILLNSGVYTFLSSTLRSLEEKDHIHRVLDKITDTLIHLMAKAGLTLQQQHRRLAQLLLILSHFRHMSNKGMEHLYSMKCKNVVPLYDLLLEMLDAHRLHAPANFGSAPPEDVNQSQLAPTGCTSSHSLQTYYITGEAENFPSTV

In test [7] the target is Estrogen receptor (Homo sapiens) (UniProt P03372). The test can be described thus: NVS_NR_hER: NovaScreen (NVS) Nuclear Receptor Binding Assay for human Estrogen Receptor (ER) (AID 2283348). The gist of the method: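 Radiodetection of ligand displacement in a lysate-based, cell-free format using MCF7 extracts, read at 18 hours. Duplicate 25 uM primary testing, then concentration series for actives.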
Sequence of Estrogen receptor (Homo sapiens) (P03372 whole entry, looked up): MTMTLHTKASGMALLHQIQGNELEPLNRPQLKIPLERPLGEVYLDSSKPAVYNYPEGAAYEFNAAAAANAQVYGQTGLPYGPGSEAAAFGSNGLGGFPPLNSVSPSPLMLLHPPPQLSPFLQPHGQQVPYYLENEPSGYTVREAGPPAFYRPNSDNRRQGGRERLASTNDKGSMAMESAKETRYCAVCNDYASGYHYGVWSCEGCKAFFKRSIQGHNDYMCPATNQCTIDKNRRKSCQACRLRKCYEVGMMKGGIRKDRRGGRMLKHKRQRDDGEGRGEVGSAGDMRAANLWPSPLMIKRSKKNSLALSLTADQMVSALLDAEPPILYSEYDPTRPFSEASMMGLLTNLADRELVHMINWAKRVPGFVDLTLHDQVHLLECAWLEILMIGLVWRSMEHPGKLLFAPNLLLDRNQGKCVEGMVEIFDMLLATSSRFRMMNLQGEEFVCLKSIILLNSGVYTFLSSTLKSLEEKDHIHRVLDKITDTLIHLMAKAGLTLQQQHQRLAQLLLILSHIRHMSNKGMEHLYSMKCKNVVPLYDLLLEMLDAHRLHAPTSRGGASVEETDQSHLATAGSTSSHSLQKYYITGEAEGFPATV

The target of test [8] is Bile acid receptor (Homo sapiens) (UniProt Q96RI1). The test can be described thus: NVS_NR_hFXR_Agonist: NovaScreen (NVS) Nuclear Receptor Binding Assay for human Farnesoid X Receptor Agonism (FXR) (AID 2283347). An outline of the steps:
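Agonist-mode FXR assay read by time-resolved FRET 1 h after compound addition, using isolated human receptor protein without cells. Duplicate 25 uM single-point primary screen, concentration series for confirmed actives; DMSO as baseline.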

The target in test [9] is Small conductance calcium-activated potassium channel protein 1 (Rattus norvegicus) (UniProt P70606). The test can be described thus: NVS_IC_rKCaCh: NovaScreen (NVS) Ion Channel Assay for rat Potassium Channel, Ca2+ Act., VI (KCaCh) (AID 2283336). An outline of the steps: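 Filter-based scintillation counting of radioligand bound to rat forebrain membrane preparations, measured 1 h after compound addition. Primary screen used 25 uM in duplicate, with concentration-response follow-up; signal decrease relative to DMSO marks activity.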

For test [10], the target named is rat Gamma-Aminobutyric Acid Type A Receptor BDZ, alpha 6 site (GABARa6), Gabra6 (gene 29708) (UniProt P30191). The test can be described thus: NVS_LGIC_rGABARa6: NovaScreen (NVS) Ligand-Gated Ion Channel Assay for rat Gamma-Aminobutyric Acid Type A Receptor BDZ, alpha 6 site (GABARa6) (AID 2283339). The gist of the method:
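Actives from a 25 uM duplicate screen were retested in concentration series (max 50 uM). Specific radioligand displacement from rat cerebellar membranes was counted by filter-based scintillation at 1 h; DMSO served as baseline.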

Test [11] deals with rat Glutamate, MK-801 Agonist Site (GluNMDA_MK801), Grin1 (gene 24408) (UniProt P35439). Description: NVS_LGIC_rGluNMDA_MK801_Agonist: NovaScreen (NVS) Ligand-Gated Ion Channel Assay for rat Glutamate, MK-801 Agonist Site (GluNMDA_MK801) (AID 2283340). The gist of the method: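 Rat forebrain membrane preparation; MK-801-site radioligand binding read by filtration and scintillation after 1.5 h. Single-point 25 uM duplicate screen, followed by singleton concentration series to 50 uM max; DMSO baseline.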

A short description of test [12]: NVS_IC_rCaBTZCHL: NovaScreen (NVS) Ion Channel Assay for Calcium Channel, Type L, Benzothiazepine Site (CaBTZCHL) (AID 2283337). An outline of the steps:
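Test chemicals were added to rat cortical membranes and incubated 1.5 h with a tritiated or iodinated radioligand for the benzothiazepine site. Bound ligand was separated by filtration and counted. Actives from the 25 uM duplicate screen were retested in concentration series.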

Inconclusive results are not listed. Active and inactive are the calls of the source. Rule for the calls: active = hit-call score of the fitted dose curve at least 0.9, where 1 is the maximum; inconclusive = response in the unintended direction; inactive = score below 0.9.

Sequence of rat Peripheral-type Benzodiazepine Receptor (PBR), Tspo (gene 24230) (P16257 whole entry, looked up): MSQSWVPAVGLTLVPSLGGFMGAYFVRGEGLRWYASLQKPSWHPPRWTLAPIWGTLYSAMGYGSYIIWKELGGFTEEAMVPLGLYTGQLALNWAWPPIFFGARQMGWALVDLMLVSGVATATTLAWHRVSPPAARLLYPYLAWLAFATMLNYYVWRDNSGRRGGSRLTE
Sequence of human Constitutive Androstane Receptor (CAR), NR1I3 (gene 9970) (Q14994 whole entry, looked up): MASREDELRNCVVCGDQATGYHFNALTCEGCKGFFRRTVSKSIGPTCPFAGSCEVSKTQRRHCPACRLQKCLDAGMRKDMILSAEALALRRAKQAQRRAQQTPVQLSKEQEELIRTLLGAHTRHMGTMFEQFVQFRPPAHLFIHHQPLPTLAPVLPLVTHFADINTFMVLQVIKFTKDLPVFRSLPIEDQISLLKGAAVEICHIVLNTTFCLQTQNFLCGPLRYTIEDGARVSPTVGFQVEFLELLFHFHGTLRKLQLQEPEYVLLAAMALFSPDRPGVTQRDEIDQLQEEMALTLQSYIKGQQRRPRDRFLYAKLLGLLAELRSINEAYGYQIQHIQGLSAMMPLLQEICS
Sequence of chimpanzee Androgen Receptor (AR), AR (gene 747460) (O97775 whole entry, looked up): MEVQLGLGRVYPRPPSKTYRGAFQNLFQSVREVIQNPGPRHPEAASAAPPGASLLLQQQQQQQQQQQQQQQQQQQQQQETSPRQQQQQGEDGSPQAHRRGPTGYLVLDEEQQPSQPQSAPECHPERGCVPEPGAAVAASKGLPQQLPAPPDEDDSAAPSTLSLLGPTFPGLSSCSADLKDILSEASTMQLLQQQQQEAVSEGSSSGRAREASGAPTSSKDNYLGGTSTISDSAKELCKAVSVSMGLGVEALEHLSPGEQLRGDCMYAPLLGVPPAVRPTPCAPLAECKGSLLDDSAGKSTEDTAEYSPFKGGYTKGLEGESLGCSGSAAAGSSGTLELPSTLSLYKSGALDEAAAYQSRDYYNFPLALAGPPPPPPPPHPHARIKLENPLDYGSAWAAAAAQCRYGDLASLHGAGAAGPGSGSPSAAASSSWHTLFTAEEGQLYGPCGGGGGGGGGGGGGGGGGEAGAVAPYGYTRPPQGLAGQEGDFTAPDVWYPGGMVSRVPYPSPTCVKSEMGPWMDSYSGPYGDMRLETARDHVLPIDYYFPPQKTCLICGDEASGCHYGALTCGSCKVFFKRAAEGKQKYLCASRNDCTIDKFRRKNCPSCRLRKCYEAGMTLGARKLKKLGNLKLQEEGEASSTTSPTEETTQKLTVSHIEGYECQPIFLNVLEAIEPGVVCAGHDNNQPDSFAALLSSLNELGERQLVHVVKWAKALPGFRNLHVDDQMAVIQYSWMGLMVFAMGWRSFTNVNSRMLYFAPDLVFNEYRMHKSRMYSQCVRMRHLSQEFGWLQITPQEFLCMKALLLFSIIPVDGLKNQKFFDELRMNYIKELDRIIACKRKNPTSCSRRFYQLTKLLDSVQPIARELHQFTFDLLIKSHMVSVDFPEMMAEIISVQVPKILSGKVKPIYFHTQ
Sequence of Bile acid receptor (Homo sapiens) (Q96RI1 whole entry, looked up): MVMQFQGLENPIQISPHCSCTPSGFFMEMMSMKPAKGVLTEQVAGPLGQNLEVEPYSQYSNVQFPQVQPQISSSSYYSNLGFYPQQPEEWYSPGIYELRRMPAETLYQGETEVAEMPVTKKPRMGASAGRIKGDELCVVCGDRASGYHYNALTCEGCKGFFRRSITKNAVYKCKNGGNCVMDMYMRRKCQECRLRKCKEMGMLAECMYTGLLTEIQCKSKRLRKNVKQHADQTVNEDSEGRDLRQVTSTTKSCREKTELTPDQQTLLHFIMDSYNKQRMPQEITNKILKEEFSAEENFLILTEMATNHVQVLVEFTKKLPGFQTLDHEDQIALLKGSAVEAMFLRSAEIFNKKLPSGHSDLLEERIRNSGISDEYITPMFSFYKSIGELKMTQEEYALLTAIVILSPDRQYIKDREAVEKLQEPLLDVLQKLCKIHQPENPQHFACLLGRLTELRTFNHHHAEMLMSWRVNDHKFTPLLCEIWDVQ
Sequence of rat Gamma-Aminobutyric Acid Type A Receptor BDZ, alpha 6 site (GABARa6), Gabra6 (gene 29708) (P30191 whole entry, looked up): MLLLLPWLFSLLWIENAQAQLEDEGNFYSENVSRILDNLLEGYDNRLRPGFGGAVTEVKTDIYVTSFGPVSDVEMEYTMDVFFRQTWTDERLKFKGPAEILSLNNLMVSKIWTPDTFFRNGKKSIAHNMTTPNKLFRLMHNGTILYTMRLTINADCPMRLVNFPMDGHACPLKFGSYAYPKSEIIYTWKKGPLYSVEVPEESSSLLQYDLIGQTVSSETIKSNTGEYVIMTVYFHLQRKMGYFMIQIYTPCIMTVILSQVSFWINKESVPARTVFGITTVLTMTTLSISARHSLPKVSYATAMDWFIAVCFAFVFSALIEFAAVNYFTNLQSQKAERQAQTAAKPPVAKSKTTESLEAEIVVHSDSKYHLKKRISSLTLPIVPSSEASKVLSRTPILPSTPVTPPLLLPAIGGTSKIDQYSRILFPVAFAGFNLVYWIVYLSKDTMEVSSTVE
Sequence of rat Glutamate, AMPA Site (AMPA), Gria1 (gene 50592) (P19490 whole entry, looked up): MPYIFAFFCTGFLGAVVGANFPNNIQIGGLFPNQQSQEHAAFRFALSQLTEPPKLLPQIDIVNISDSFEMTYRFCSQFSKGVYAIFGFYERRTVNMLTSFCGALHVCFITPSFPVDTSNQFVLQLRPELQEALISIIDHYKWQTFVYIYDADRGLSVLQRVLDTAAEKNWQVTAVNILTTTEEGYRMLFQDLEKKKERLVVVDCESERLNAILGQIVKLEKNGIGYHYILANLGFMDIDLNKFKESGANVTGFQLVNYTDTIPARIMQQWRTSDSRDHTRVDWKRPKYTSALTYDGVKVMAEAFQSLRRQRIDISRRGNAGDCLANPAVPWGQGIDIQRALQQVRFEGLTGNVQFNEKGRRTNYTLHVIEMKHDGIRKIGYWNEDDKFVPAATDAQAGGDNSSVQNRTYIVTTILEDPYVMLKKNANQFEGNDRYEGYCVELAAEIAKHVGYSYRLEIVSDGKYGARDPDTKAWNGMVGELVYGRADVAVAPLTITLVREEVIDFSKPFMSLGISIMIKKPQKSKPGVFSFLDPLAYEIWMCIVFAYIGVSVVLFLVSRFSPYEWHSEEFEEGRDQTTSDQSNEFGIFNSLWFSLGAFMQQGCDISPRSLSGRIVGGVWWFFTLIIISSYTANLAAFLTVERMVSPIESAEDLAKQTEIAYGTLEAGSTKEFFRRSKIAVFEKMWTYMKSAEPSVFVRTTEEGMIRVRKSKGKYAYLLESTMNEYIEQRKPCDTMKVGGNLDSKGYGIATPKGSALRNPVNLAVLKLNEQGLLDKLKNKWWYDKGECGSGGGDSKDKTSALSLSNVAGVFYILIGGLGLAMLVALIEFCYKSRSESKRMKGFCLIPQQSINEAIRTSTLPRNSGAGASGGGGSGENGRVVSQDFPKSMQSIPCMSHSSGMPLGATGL
Sequence of rat Thyrotropin Releasing Hormone Receptor (TRH), Trhr (gene 25570) (Q01717 whole entry, looked up): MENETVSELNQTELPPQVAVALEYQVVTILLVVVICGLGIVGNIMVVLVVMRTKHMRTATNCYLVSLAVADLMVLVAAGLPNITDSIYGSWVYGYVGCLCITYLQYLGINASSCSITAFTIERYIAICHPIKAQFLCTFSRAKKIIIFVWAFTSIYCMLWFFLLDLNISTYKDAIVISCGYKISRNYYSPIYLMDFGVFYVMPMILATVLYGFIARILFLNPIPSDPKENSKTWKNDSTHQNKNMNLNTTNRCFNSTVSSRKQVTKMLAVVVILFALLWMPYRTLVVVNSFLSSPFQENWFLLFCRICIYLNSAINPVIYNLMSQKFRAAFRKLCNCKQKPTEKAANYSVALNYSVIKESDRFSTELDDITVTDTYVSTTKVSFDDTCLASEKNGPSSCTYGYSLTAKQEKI

As a reminder, the AC50 is the concentration at which the activity in the assay is half-maximal. Turning to `CN(C)[C@@H]1C(=O)C(C(N)=O)=C(O)[C@@]2(O)C(=O)C3=C(O)c4c(O)cccc4[C@@](C)(O)[C@H]3[C@H](O)[C@@H]12`, the compound was called inactive in test [1] and in [2]. The concentration at half-maximal activity (AC50) in test [3] was 11.3 µM (active).

Regarding `CCc1cnc(C2=NC(C)(C(C)C)C(=O)N2)c(C(=O)O)c1` (configuration not stated), the outcome in test [4] was inactive.

On to `C[N+]1(C)CCCCC1`, for which, in [2], the compound was classed as inactive.

With `CNC(=O)ON=C(SC)C(=O)N(C)C`, the compound was called inactive (in test [2]; in the test on NCBI gene 100848466; in [5]; in [6]; in test [7]).

As to `N#CSCSC#N`, the call in [5] and in test [8] was inactive.

For `CC(C)N(C(=O)SCC(Cl)=C(Cl)Cl)C(C)C`, the AC50 in test [2] is 45.6 µM (active); in the test on NCBI gene 100848466 it was 36.8 µM (active). Besides, the result in test [5] was inactive.

Regarding `CC(C)[C@H](C(=O)O[C@H](C#N)c1cccc(Oc2ccccc2)c1)c1ccc(Cl)cc1`, the result with NCBI gene 100848466 was inactive.

Turning to `CCCSP(=O)(OCC)Oc1ccc(Br)cc1Cl` (configuration not stated), the results for the AC50 (in test [2]; in the test with NCBI gene 100848466; in [5]) were 0.28 µM (active), 20.1 µM (active) and 16 µM (active), respectively.

Turning to `CCOP(=S)(OCC)SCCSCC`, the half-maximal activity concentration (AC50) in [2] was 17.9 µM (active); with NCBI gene 100848466, 25 µM (active). Moreover, the result in test [5] was inactive.

Consider `CCCCN(CC)c1c([N+](=O)[O-])cc(C(F)(F)F)cc1[N+](=O)[O-]`, for which the call in [2] and in [5] was inactive.

Regarding `CN(C)C(=O)Nc1cccc(C(F)(F)F)c1`, the concentration at half-maximal activity (AC50) in test [2] was 10.8 µM (active). Moreover, the outcome in [9] and in [10] was inactive.

As to `CCOP(=O)(NC(C)C)Oc1ccc(SC)c(C)c1` (configuration not stated), the concentration at half-maximal activity (AC50) was 16.8 µM (active) in test [5] and 25 µM (active) in test [3].

Take `COc1cccc(C(=O)NN(C(=O)c2cc(C)cc(C)c2)C(C)(C)C)c1C`: the call in [5] was inactive.

Consider `CCOP(=S)(OCC)Oc1ccc([N+](=O)[O-])cc1`, for which the AC50 in [2] is 3.61 µM (active); with NCBI gene 100848466 it was 2.23 µM (active). In addition, in [5], the compound was called inactive.

On to `Cc1cc(C2CC2)nc(Nc2ccccc2)n1`, for which the concentration at half-maximal activity (AC50) was 7.55 µM (active) in [2] and 25 µM (active) in [5].

With `CC(COc1ccc(Oc2ccccc2)cc1)Oc1ccccn1` (configuration not stated), the outcome in test [2] and in test [5] was inactive.

On to `CC1(C(=O)Nc2ccc(O)c(Cl)c2Cl)CCCCC1`, for which the AC50 in test [2] was 0.47 µM (active). In addition, the result in [5] was inactive.

As to `CCc1cccc(C)c1N(C(=O)CCl)C(C)COC` (configuration not stated), the AC50 is 8.9 µM (active) in test [2] and 12.9 µM (active) in test [5]. The call (in test [11]; in the test with NCBI gene 100848466) was inactive.

With `CC1=NNC(=O)N(/N=C/c2cccnc2)C1`, the result in test [12] was inactive.

For `CCOP(=O)(OCC)Oc1cc(C)nc(C(C)C)n1`, the call in the test with NCBI gene 100848466 was inactive.

With `CCOP(=S)(OCC)Oc1cc(C)nc(C(C)C)n1`, in test [2], the concentration at half-maximal activity (AC50) is 1.3 µM (active). For the same compound, the outcome (with NCBI gene 100848466; in test [5]) was inactive.

As for `COP(=O)(OC)SCn1c(=O)oc2cc(Cl)cnc21`, the result in test [7] was inactive.

On to `CCOP(=S)(Oc1cnc(C(C)(C)C)nc1)OC(C)C` (configuration not stated), for which, in test [2], the compound was called inactive.

Turning to `CCOP(=S)(OCC)Oc1ccc2c(C)c(Cl)c(=O)oc2c1`, the half-maximal activity concentration (AC50) was 0.541 µM (active) in [2] and 1.01 µM (active) in the test on NCBI gene 100848466.
